# Screens: PubChem BioAssay, several laboratories
# MEKK3 PB1 HTS: MEKK3-MEK5 PB1 interaction, increase or decrease | Q99759 | AID 1529 | bead-based flow cytometry, Alexa488-MEK5 binding to MEKK3; actives lie on both sides; 0 = blocked by unlabeled MEK5, 100 = vehicle | 1.4% of 290,000 active | binding response (% of control), % at 10 µM;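 active = binding response more than 3 SD above or below the average of its plate-row segment, actives on both sides; inconclusive = wells at one plate position flagged as instrument error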;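 note: Alexa488 bead fluorescence after subtracting the streptavidin-only scavenger bead signal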
# Target sequence (Q99759 whole entry, looked up): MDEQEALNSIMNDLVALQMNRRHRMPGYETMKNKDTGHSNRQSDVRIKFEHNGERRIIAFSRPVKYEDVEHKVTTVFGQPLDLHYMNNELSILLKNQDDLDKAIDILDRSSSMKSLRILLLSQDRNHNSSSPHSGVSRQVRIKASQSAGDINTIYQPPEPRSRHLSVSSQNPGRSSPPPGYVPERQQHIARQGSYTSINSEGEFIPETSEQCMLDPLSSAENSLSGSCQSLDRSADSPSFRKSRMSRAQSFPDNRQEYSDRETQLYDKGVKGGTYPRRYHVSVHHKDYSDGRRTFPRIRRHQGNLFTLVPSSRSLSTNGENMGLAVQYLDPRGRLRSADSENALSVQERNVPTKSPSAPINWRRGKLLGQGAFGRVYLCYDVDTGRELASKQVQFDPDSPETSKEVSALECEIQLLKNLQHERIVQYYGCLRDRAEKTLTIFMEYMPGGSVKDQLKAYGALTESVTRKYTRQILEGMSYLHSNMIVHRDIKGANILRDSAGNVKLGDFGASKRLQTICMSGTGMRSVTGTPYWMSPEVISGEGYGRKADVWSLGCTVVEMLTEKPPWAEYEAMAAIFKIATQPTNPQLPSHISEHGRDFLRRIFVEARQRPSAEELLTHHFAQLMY
# MEKK2mut PB1 HTS: signal of MEK5 binding to mutant human MEKK2 PB1 domain. bead flow cytometry, Alexa488-MEK5 binding to MEKK2 mutant. percent response, % at 10 µM. 0.35% of 290,000 active; in the data active = percent response above about 24%, passing the limit was not always enough
# dFosB act-1: enhances mouse delta FosB homodimer DNA binding; P13346; purified delta FosB, TAMRA-CDK5 oligo fluorescence polarization; percent of positive-control signal above neutral wells; activation, % at 25 µM; 0.99% of 340,000 active; AID 493131;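 active = mean activation above about 17%, with every replicate also reaching it, limit read from the data, passing the limit was not always enough; inconclusive = only one of the two conditions met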
# MEKK2 WT-MEK5: raises or lowers MEK5 binding to wildtype human MEKK2 PB1 domain | AID 1531 | bead flow cytometry, Alexa488-MEK5 binding to MEKK2 WT; actives lie on both sides | binding response (% of control), % at 10 µM | 1.1% of 290,000 active | Q9Y2U5; in the data active = binding response below about 67% or above about 130%; inconclusive = no clear call, values can overlap the other calls; inactive = in between
# FID counter: displaces DNA intercalator in HCV helicase counter-screen. 0.17% of 290,000 active. inhibition, % at 7.9 µM. DNA fluorescent intercalator displacement, fluorescence; in the data active = inhibition above about 37%;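 note: 0% = vehicle and 100% = reference compound; higher means more ethidium bromide displaced from hairpin DNA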
# MEKK2wt confirm: raises or lowers MEK5 binding to wildtype human MEKK2, retest | shares compounds with MEKK3 PB1 HTS | bead flow cytometry, Alexa488-MEK5 binding to MEKK2 WT; actives lie on both sides | binding response (% of control), % at 10 µM | 2.4% of 5,900 active; in the data active = binding response below about 16% or above about 210%; inactive = in between
# MEKK2mut-MEK5: signal of MEK5 binding to mutant human MEKK2, retest | shares compounds with MEKK3 PB1 HTS | bead flow cytometry, Alexa488-MEK5 binding to MEKK2 mutant | percent response, % at 10 µM | 2% of 5,900 active; in the data active = percent response mostly above about 71%, no sharp cut-off; inactive = mostly below about 38%;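 note: higher means compound restores mutant binding toward wildtype level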
# MEKK3-MEK5 inh: confirmation of inhibitors of MEK5 binding to human MEKK3; shares compounds with MEKK3 PB1 HTS; bead flow cytometry, Alexa488-MEK5 binding to MEKK3; active compounds read low; binding response (% of control), % at 10 µM; 1.8% of 5,900 active;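 active = binding response below 72% of control, or above a set upper limit, though filed actives all read lower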;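 note: 100% = DMSO only wells and 0% = binding blocked by excess unlabeled MEK5; lower values mean stronger disruption of MEK5 binding to MEKK3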
# dFosB act-2: enhances mouse delta FosB homodimer binding to DNA | shares compounds with dFosB act-1 | purified delta FosB, TAMRA-CDK5 oligo fluorescence polarization; normalised: neutral wells 0, positive control 100 | activation, % at 24.9 µM | 2,400 tested, under 10 active | AID 588690;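 active = highest replicate activation at or above 34% and every replicate reaching that threshold; inconclusive = meets only one of the two criteria; inactive = meets neither criterion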;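 note: higher polarization means more probe DNA bound by delta FosB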
# * hit, by the source's call; ? = inconclusive; . = no result given; [ ] = another dose, or the depositor's remark. The list is not random: actives were taken first. Their share in the collection is about 2.9%.
SMILES,MEKK3 PB1 HTS,MEKK2mut PB1 HTS,dFosB act-1,MEKK2 WT-MEK5,FID counter,MEKK2wt confirm,MEKK2mut-MEK5,MEKK3-MEK5 inh,dFosB act-2
N=C(N)c1ccc(OCCCCCOc2ccc(C(=N)N)cc2)cc1,69.0,12.0,-6.5,150.0*,32.2,97.0,-14.0,66.0*,.
COc1ccc(OCC(O)CNCCOc2ccccc2OC)c(C(C)(C)C)c1 (configuration not stated),112.0,25.0*,-6.8,147.0*,23.4,128.0,12.0,103.0,.
O=C1COc2ccc(C(=O)CSc3nc4ccccc4c(=O)n3-c3ccc(Cl)c(Cl)c3)cc2N1,136.0*,0.0,56.3*,113.0,2.1,37.0,-26.0,72.0,1.1
Cc1ccc(/C=C2\SC(=S)N(CC3CCCO3)C2=O)o1 (configuration not stated),93.0,-17.0,-9.0,61.0,-12.5,.,.,.,.
Cc1ccc(C(=O)N/C(=C\C=C\c2ccccc2)C(=O)NCc2ccco2)cc1,146.0*,0.0,3.4,107.0,-22.2,96.0,-5.0,101.0,.
COc1ccc(-c2c(C#Cc3ccsc3)c3cc(-c4cccc5[nH]ccc45)ccc3n2C)cc1,.,.,0.1,.,.,.,.,.,.
Nn1cnc2c(c1=O)C1(CCCCC1)Cc1ccccc1-2,141.0*,0.0,-5.9,106.0,-8.6,99.0,1.0,104.0,.
COc1ccc(CNC(=O)CC2C[C@H](C(=O)N3CCOCC3)[C@@]3(C)c4[nH]c5ccccc5c4CCN3C2=O)cc1OC (some centres not stated),.,.,-5.5,.,.,.,.,.,.
CCOc1ccc2nc(N(CCN(C)C)C(=O)c3ccc4c(c3)CCCC4)sc2c1,107.0,25.0*,29.9*,152.0*,26.1,147.0,23.0,103.0,-0.2
Nc1nnc(CSCc2ccc(Cl)cc2)s1,97.0,0.0,6.3,99.0,-1.1,.,.,.,.
CSc1ccc(-c2sc(Nc3ccccc3)n[n+]2-c2ccc(F)cc2)cc1,109.0,28.0*,23.4*,139.0*,-26.4,128.0,12.0,111.0,5.9
CCN(CC)CCN(C(=O)c1ccc(C(=O)c2ccccc2)cc1)c1nc2c(OC)cccc2s1,115.0,42.0*,33.4*,178.0*,9.0,157.0,25.0,108.0,5.6
COc1cccc(/C=N/NC(=O)CCC(=O)Nc2ccc(Br)cc2)c1,102.0,-5.0,14.1,99.0,-8.1,.,.,.,.
N#CNC(N)=Nc1cccc(Cl)c1,122.0*,8.0,21.9*,126.0,-3.5,101.0,-2.0,100.0,-6.6
CCOc1ccc(-n2c(=O)c3sccc3n(CC(=O)Nc3cccc(OC)c3)c2=O)cc1,70.0,-20.0,10.1,66.0,-0.4,.,.,.,.
Cc1oc(/C=N/NC(=O)CC2(C)OCCO2)cc1Br,132.0*,2.0,1.9,111.0,-1.4,107.0,6.0,106.0,.
COc1ccc(C(C)=O)cc1COC(=O)c1ccc2ccccc2n1,129.0*,-1.0,-10.2,107.0,-21.5,102.0,3.0,102.0,.
COc1ccccc1CN1CCC(CNS(=O)(=O)c2cc(-c3cc(C)no3)ccc2C)CC1,101.0,14.0,-16.7,123.0,28.1,.,.,.,.
Cc1cccc(C)c1OCC(O)CN1CCC(CN2C(=O)c3cccc4cccc(c34)C2=O)CC1 (configuration not stated),97.0,20.0,74.0*,150.0*,11.2,134.0,48.0,104.0,5.8
CCOc1ccc(NC(=O)c2ccc(N)cc2)cc1,102.0,1.0,0.8,101.0,1.9,.,.,.,.
COc1nc(OC)nc(N2CCC(NC(=O)C(Cc3cccc(OC)c3OC)NC(C)=O)CC2)n1 (configuration not stated),98.0,1.0,-2.4,103.0,-37.0,.,.,.,.
O=C(Nc1ccc(-c2nnc3n2CCCCC3)cc1)c1cc2ccccc2o1,86.0,-4.0,-8.6,88.0,-24.0,.,.,.,.
Cc1ccc(NC(=O)CSC2=C(C#N)C(c3ccc4c(c3)OCO4)CC(=O)N2)cc1C (configuration not stated),81.0*[inhibitor],-6.0,46.5*,85.0,-2.5,96.0,-6.0,97.0,2.8
Cc1ccccc1OCCC(=O)Nc1ccc(Cl)cc1F,90.0,-3.0,-3.1,91.0,-10.6,.,.,.,.
CN(c1ccc(F)cc1)S(=O)(=O)c1ccc(Cl)c(C(=O)NCc2ccco2)c1,.,.,-11.8,.,.,.,.,.,.
SMILES,MEKK3 PB1 HTS,MEKK2mut PB1 HTS,dFosB act-1,MEKK2 WT-MEK5,FID counter,MEKK2wt confirm,MEKK2mut-MEK5,MEKK3-MEK5 inh,dFosB act-2
CN(C)CCCN(C(=O)c1ccc(S(=O)(=O)N(C)C2CCCCC2)cc1)c1nc2ccc(Br)cc2s1,103.0,32.0*,22.5*,195.0*,24.9,174.0,29.0,74.0,-0.2
COc1ccc(C2c3c(ncn(Cc4ccco4)c3=N)Oc3ccc4ccccc4c32)cc1 (configuration not stated),106.0,56.0*,45.4*,185.0*,-17.0,190.0,62.0,112.0,-0.5
O=C(Cn1cnc2ccccc2c1=O)Nc1nnc(SCc2ccc(Cl)cc2)s1,35.0*[inhibitor],-12.0,24.6*,32.0*[inhibitor],-0.9,107.0,7.0,107.0,-4.9
Cc1ccc(S(=O)(=O)N2CCC(C(=O)OC(C)C(=O)N(C)c3ccccc3)CC2)cc1C (configuration not stated),.,.,3.3,.,.,.,.,.,.
CCc1ccc2nc(N(CCCN(C)C)C(=O)c3ccc(S(=O)(=O)N4CCc5ccccc5C4)cc3)sc2c1,106.0,28.0*,46.8*,176.0*,34.2,197.0,60.0,96.0,-4.1
COc1ccc(Cn2c(C)nc3c(c(=O)c4ccccc4n3C)c2=O)cc1,104.0,21.0,2.5,102.0,-7.6,.,.,.,.
Cc1ccccc1OCC(O)CN1CCN(CCN2C(=O)c3cccc4cccc(c34)C2=O)CC1 (configuration not stated),137.0*,1.0,49.9*,111.0,2.1,132.0,15.0,106.0,0.2
CN(C)CCCN(C(=O)COc1ccc(Cl)cc1)c1nc2ccc(F)cc2s1,103.0,2.0,-110.4,122.0,13.4,.,.,.,.
CCn1c(-c2ccc(C(C)(C)C)cc2)n[nH]c1=S,97.0,-5.0,-6.2,93.0,-15.1,.,.,.,.
